# Assay outcomes deposited in PubChem BioAssay by The Scripps Research Institute Molecular Screening Center.
# The list is not random: actives were taken first. Their share in the collection is about 2.8%.
# SMARCA2 activ: increases SMARCA2 function in MMTV reporter cells. AID 652017. activation, % at 9.1 µM. MG213 cells, MMTV-luciferase reporter, dexamethasone, overnight. hit rate 1% among 370,000; in the data active = activation above about 7.8%;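 note: 0% = vehicle wells and 100% = reference activator wells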
# KLK7 zymogen act: activators of human kallikrein-7 zymogen; P49862; purified proKLK7, EDANS-DABCYL substrate fluorescence; 100% is mature enzyme control, 0% vehicle; activation, % at 7 µM; hit rate 0.9% among 370,000; AID 652039;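 active = activation above the mean of all tested compounds plus 3 SD, computed per campaign excluding outliers beyond control limits, cut at about 13% in these data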
# Target sequence (P49862 whole entry, looked up): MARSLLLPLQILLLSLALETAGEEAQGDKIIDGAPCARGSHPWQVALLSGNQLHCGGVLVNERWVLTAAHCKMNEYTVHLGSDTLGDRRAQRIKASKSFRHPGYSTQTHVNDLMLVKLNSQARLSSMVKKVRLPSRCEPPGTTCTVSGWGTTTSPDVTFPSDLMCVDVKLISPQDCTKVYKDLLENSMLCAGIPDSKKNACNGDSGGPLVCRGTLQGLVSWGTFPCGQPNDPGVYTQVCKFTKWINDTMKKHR
# MsrA inhibitor: inhibitors of bovine MsrA. hit rate 0.75% among 360,000. inhibition, % at 15.5 µM. purified bovine MsrA, absorbance read-out;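 note: 0% = vehicle wells with enzyme and 100% = reference inhibitor wells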
# MsrA act: activators of bovine methionine sulfoxide reductase A; purified bovine MsrA, absorbance read-out; activation, % at 10.6 µM; hit rate 0.3% among 360,000; AID 602163; in the data active = activation above about 7.5%;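 note: 0% = vehicle and 100% = reference activator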
# MsrA conf: confirmation of bovine MsrA inhibitors; hit rate 41% among 2,300; inhibition, % at 15.5 µM; shares compounds with MsrA inhibitor; purified bovine MsrA, absorbance read-out;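 note: coupled to thioredoxin reductase with NADPH and selenocystamine and DMSO as substrate; 0% = vehicle only and 100% = full effect of reference inhibitor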
# * hit, by the source's call; / = no result given. Cut-off read from the data, not from the text of the source, unless noted: active = inhibition above about 4.5%; inactive = the rest.
SMILES,SMARCA2 activ,KLK7 zymogen act,MsrA inhibitor,MsrA act,MsrA conf
COc1ccc(C2CC(=O)C(c3ccc(C(C)=O)cc3)=CN2Cc2ccccc2)cc1 (configuration not stated),2,0,1,/,/
CC(C)c1ccc(Oc2cccc3c2S(=O)(=O)N([C@H](C)c2ccccc2)C[C@@H](COCc2ccccc2)O3)cc1,-2,0,0,/,/
CN1C(=O)c2cccc3c(S(=O)(=O)Nc4ccccn4)ccc1c23,0,11,4,-8,/
Cc1cc2nc(NC(=O)C3(C)CCCN(C(C)C)C3)[nH]c2cc1C (configuration not stated),6,0,0,-2,/
Cc1ccc(-n2c(N)c(C#N)c(-c3ccccc3)c(C#N)c2=O)cc1,0,-3,4.9*,-5,2
c1ccc2c(c1)ccn1c(Cc3ccsc3)c(C3CCCCC3)nc21,-3,-3,0,-2,/
COc1ccc(/C=N/NC(=O)c2cccnc2)cc1COc1ccc([N+](=O)[O-])c(C)c1,-5,0,4.7*,-4,1
Cc1ccc(C(=O)N/N=C/C=C/c2ccccc2)o1,0,0,8.8*,-7,8.2*
CC(C)CC(=O)NNC(=S)Nc1ccc(S(N)(=O)=O)cc1,-5,-1,2,-1,/
O=C(Nc1ncc(Cc2cccc(C(F)(F)F)c2)s1)C1CCCO1 (configuration not stated),3,1,0,-2,/
CC(=O)c1ccc(COC(=O)c2cc3ccccc3oc2=O)cc1,5,0,8.3*,-6,4
CC1(C)S/C(=N/N=C/c2cccs2)NC1=O,3,0,4.7*,1,4
Cc1occc1-c1nnc(-c2cc([N+](=O)[O-])cc([N+](=O)[O-])c2)o1,-2,0,7.7*,-3,1
C/C(=N\NC(=S)Nc1ccccc1C)C1Cc2ccccc2C(=O)O1 (configuration not stated),4,0,-1,-5,/
COc1cc(N2CCCC2)ccc1C=O,-5,0,6.8*,-9,3
COc1ccc(CCNC(=O)Nc2ccc3c(c2)c(=O)n(C)n3Cc2ccc(Cl)cc2)cc1OC,-4,-9,0,-2,/
O=C(O)CSc1cc(NS(=O)(=O)c2cccc([N+](=O)[O-])c2)c2ccccc2c1O,-10,-1,20*,3,-1
Cc1ccc(-c2n[nH]c(=S)n2/N=C/c2sccc2C)cc1,-5,0,4.7*,1,3
CCCCCOC(=O)C(C)c1c(C)[nH]c(=S)[nH]c1=O (configuration not stated),1,0,13*,-1,8.8*
NC1=NC(=O)/C(=C/c2ccsc2)S1,-2,1,5.7*,-6,4
O=Cc1ccc([B-](F)(F)F)o1,-2,0,0,/,/
COC(=O)[C@@]12CCCCC=C1N(CCc1ccc(Cl)cc1)C(=O)[C@H]2CC(=O)NCc1ccc(C)o1,-1,0,/,/,/
COc1ccccc1-n1c(SCC(=O)O)nc2c(sc(=S)n2-c2ccc(C)c(C)c2)c1=O,-2,0,2,-4,/
CCOc1ccc(N2CC(C(=O)Nc3cc(C)on3)CC2=O)cc1 (configuration not stated),7,-1,-1,-8,/
Cc1c(C(=O)O)cccc1-c1ccc(/C=N/n2cnnc2)o1,-2,0,6.5*,-6,4.7*
SMILES,SMARCA2 activ,KLK7 zymogen act,MsrA inhibitor,MsrA act,MsrA conf
C=CCc1cccc(C=NNC(=O)c2ccco2)c1O,-5,-16,/,/,/
COC(=O)[C@]1(CNC(=O)Nc2ccc(C)c(Cl)c2)CC(=O)N(C)[C@@H]1c1ccccc1,-4,0,/,/,/
CCN(CC)c1ccc(C=Nc2ccc(C)cc2)c(O)c1,2,-7,6.9*,-2,6.3*
O=S1(=O)C[C@H](N2CCC(Cc3ccccc3)CC2)[C@@H](COCc2ccccc2)N1,-3,0,-1,-3,/
COC(=O)[C@]1(C#N)CC(=O)N(Cc2ccc(Cl)cc2)[C@@H]1c1ccccc1,-3,0,/,/,/
N#C/C(=C/c1cccs1)c1ccccn1,5,0,5.1*,-5,5.4*
CN(C)/N=C/c1ccc(P(c2ccc(/C=N/N(C)C)o2)c2ccc(/C=N/N(C)C)o2)o1,1,0,5.4*,-7,4
OCCN=Cc1c(O)[nH]c2ccccc12,0,0,4,2,/
Cc1nc2c(-c3ccc(F)cc3)c(C)nn2c(C)c1CCC(=O)Nc1ccccc1,-3,-2,1,-7,/
COC(=O)c1ccc(N=NN2CCOCC2)cc1,1,0,6.6*,-4,2
COCCn1c(=NC(=O)c2ccc3c(c2)OCCO3)sc2cc(S(N)(=O)=O)ccc21,-3,-56,6.2*,-15,3
Cc1ccc(C(=O)NN2C(=O)/C(=C/c3cn(C)c4ccccc34)SC2=S)cc1,-2,0,0,-3,/
Cc1ccc(NC2=C/C(=N/S(=O)(=O)c3cccs3)c3ccccc3C2=O)cc1,-7,0,14*,4,24*
COCCCNC(=O)c1cc2c(=O)n3cccc(C)c3nc2n(C(C)C)c1=N,-2,4,-1,-3,/
O=C1N/C(=N\S(=O)(=O)Cc2ccccc2)S/C1=C/c1cccc([N+](=O)[O-])c1,-3,0,5.6*,-3,4
CN1OC[C@@H]2CN(Cc3ccc4c(c3)OCO4)[C@H](c3ccc(N4CCCCC4)cc3)C[C@@H]21,-6,0,2,-5,/
CCc1cc(C(=O)O)c(NC(=O)/C=C/c2ccc(OC)c(OC)c2)s1,-1,1,5.6*,-6,4.9*
CS(=O)(=O)OC12CCCN(C1)/C(=C/c1ccc(Cl)cc1)C2 (configuration not stated),-2,0,/,/,/
COc1ccc(-c2cc(=O)oc3c(C)c(O)ccc23)cc1,-4,-64,12*,-4,3
CCCc1ccc(-c2c(C)sc(N)c2C#N)cc1,8,3,5.3*,-3,-1
NC(=O)NC(=O)CC1S/C(=N/N=C/c2ccccc2)NC1=O (configuration not stated),3,0,5.3*,-15,4
O=C(NCCO)C1(C(=O)C2CC2)CC(c2ccccc2C(F)(F)F)=NO1 (configuration not stated),-1,0,/,/,/
CC(=O)c1c(C)[nH]c(C2=NNC(=NCc3ccccc3)SC2)c1C,-2,0,5.0*,-11,2
COc1ccc(C2C(C(C)=O)=C(C)Nc3ncnn32)cc1OC (configuration not stated),2,0,2,-2,/
CC(NC(=O)c1ccc(=O)oc1)c1ccccc1 (configuration not stated),2,2,7.2*,-5,7.4*
N#C/C(=C\c1ccco1)C(=O)Nc1cccc2ncccc12,3,2,6.0*,-6,5.3*
COC(=O)CSc1nc2sc3c(c2c(=O)n1-c1ccccc1)CCN(C)C3,1,-11,4.7*,-11,2
O=C(NCCc1ccccc1)C1Cc2c(-c3ccccc3Oc3ccccc3)ccnc2O1 (configuration not stated),0,0,0,1,/
O=C(O)CC1S/C(=N\N=C2\C(=O)Nc3ccccc32)N(c2ccc(O)cc2)C1=O (configuration not stated),0,0,5.9*,-2,4
COc1ccccc1COC(=O)c1cccc(S(=O)(=O)N(C)Cc2ccccc2)c1,-1,0,/,/,/
